Data as given in PubChem BioAssay AID1159580 (chemical genetic matrix, 2015).
Several values for one entry are separate records, joined by “and”; a condition that tells them apart may be missing. Equal entries are not always repeated. The whole screen tested about 5,500 compounds, of which about 2,000 (36%) were called active. Inconclusive results (about 18%) are left out. Rule as the data show it: active = normalized growth mostly below about 0.91 (no sharp cut-off); inconclusive = no clear call, values can overlap the other calls; inactive = mostly above about 0.92. The list shows a part of the results.

Experiment: chemical genetic growth profiling, strain panel (AID 1159580);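 also: tested at 20 µM; growth read once vehicle control cultures reached saturation at 30 °C; 1 = growth at the plate median or of vehicle wells; lower values mean less growth of the strain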
Conditions: S. cerevisiae deletion strains, growth OD

Measured: normalized growth

NCC(N)C(=O)c1ccccc1 (stereo not drawn)
inactive: locus YAL013W, strain DEP1, active compounds read low 1.01 | locus YAL021C, strain ccr4, active compounds read low 0.979 | locus YAL026C, strain drs2, active compounds read low 1.06 | locus YAL030W, strain snc1, active compounds read low 1.02 | locus YBL061C, strain skt5, active compounds read low 1.03 | locus YBR009C, strain hhf1, active compounds read low 1.04 | locus YBR021W, strain FUR4, active compounds read low 0.993 | locus YBR023C, strain chs3, active compounds read low 1.02 | locus YBR171W, strain sec66, active compounds read low 1.04 | locus YBR229C, strain ROT2, active compounds read low 1.01 | locus YBR231C, strain swc5, active compounds read low 1.02 | locus YBR279W, strain paf1, active compounds read low 1.03 | locus YCL011C, strain gbp2, active compounds read low 1.02 | locus YCL016C, strain dcc1, active compounds read low 1.01 | locus YCL029C, strain bik1, active compounds read low 0.995 | locus YCL061C, strain MRC1, active compounds read low 1.03 | locus YCL069W, strain vba3, active compounds read low 1.02 | locus YCR088W, strain abp1, active compounds read low 1.02 | locus YDL005C, strain med2, active compounds read low 1.03 | locus YDL035C, strain GPR1, active compounds read low 1.02 | locus YDL040C, strain nat1, active compounds read low 1.02 | locus YDL074C, strain BRE1, active compounds read low 1.01 | locus YDL101C, strain DUN1, active compounds read low 1.01 | locus YDL185W, strain tfp1, active compounds read low 1 | locus YDL192W, strain arf1, active compounds read low 1.01 | locus YDR001C, strain nth1, active compounds read low 1.01 | locus YDR069C, strain doa4, active compounds read low 1.02 | locus YDR101C, strain arx1, active compounds read low 0.997 | locus YDR137W, strain rgp1, active compounds read low 1.03 | locus YDR150W, strain NUM1, active compounds read low 1.01 | locus YDR159W, strain sac3, active compounds read low 1.05 | locus YDR162C, strain NBP2, active compounds read low 1.02 | locus YDR195W, strain ref2 1.01 | locus YDR297W, strain sur2, active compounds read low 1.02 | locus YDR318W, strain mcm21, active compounds read low 1.01 | locus YDR334W, strain swr1, active compounds read low 1.02 | locus YDR335W, strain msn5, active compounds read low 1.03 | locus YDR388W, active compounds read low 0.998 | locus YDR392W, strain spt3, active compounds read low 0.962 | locus YDR502C, strain sam2, active compounds read low 0.988 | locus YEL003W, strain gim4, active compounds read low 1.04 | locus YEL037C, strain rad23, active compounds read low 1.03 | locus YEL061C, strain CIN8 (second series), active compounds read low 1.03 | locus YEL061C, strain CIN8, active compounds read low 1.01 | locus YER015W, strain faa2, active compounds read low 1.03 | locus YER016W, strain bim1, active compounds read low 1.03 | locus YER110C, active compounds read low 1 | locus YER111C, strain swi4, active compounds read low 1.03 | locus YER155C, strain BEM2 (second series), active compounds read low 0.99 | locus YER155C, strain BEM2, active compounds read low 1.01 | locus YER167W, strain BCK2, active compounds read low 1.01 | locus YFR010W, strain ubp6, active compounds read low 1.03 | locus YGL078C, strain dbp3, active compounds read low 1.02 | locus YGL086W, strain mad1, active compounds read low 0.999 | locus YGL167C, strain pmr1, active compounds read low 1.03 | locus YGL173C, strain kem1, active compounds read low 1.06 | locus YGL227W, strain vid30, active compounds read low 1.02 | locus YGL240W, strain doc1, active compounds read low 1.01 | locus YGL248W, strain PDE1, active compounds read low 1.02 | locus YGL253W, strain hxk2, active compounds read low 1.05 | locus YGR135W, strain pre9, active compounds read low 1 | locus YGR229C, strain SMI1, active compounds read low 1.02 | locus YGR252W, strain gcn5, active compounds read low 0.96 | locus YHR013C, strain ard1, active compounds read low 1.04 | locus YHR027C, strain rpn1, active compounds read low 1.04 | locus YHR030C, strain SLT2, active compounds read low 1.01 and 0.973 | locus YHR079C, strain IRE1 (second series), active compounds read low 1 | locus YHR079C, strain IRE1, active compounds read low 0.97 | locus YHR094C, strain hxt1, active compounds read low 0.996 | locus YHR129C, strain ARP1, active compounds read low 1.01 | locus YHR142W, strain chs7, active compounds read low 1.05 | locus YHR200W, strain rpn10, active compounds read low 0.999 | locus YIL066C, strain RNR3, active compounds read low 1.01 | locus YIL073C, strain SPO22, active compounds read low 0.986 | locus YIL125W, strain kgd1, active compounds read low 1 | locus YIR030C, strain dcg1, active compounds read low 1 | locus YJL092W, strain hpr5, active compounds read low 1.03 | locus YJL095W, strain BCK1 (second series), active compounds read low 1.03 | locus YJL095W, strain BCK1, active compounds read low 1.02 and 0.963 | locus YJL115W, strain asf1, active compounds read low 1.03 | locus YJL129C, strain trk1, active compounds read low 1.04 | locus YJL134W, strain LCB3, active compounds read low 1.01 | locus YJL154C, strain vps35, active compounds read low 1.02 | locus YJL164C, strain tpk1, active compounds read low 1.03 | locus YJL166W, strain qcr8, active compounds read low 1.02 | locus YJL168C, strain set2, active compounds read low 1.01 | locus YJL187C, strain SWE1 (second series), active compounds read low 1 | locus YJL187C, strain SWE1, active compounds read low 1.05
